PKM2 act: activators of human pyruvate kinase M2; P14618; purified PKM2, Kinase-Glo ATP luminescence, activation; response scale: 0% is enzyme alone, no compound; Potency, µM (doses to about 57.5 µM), without a hit: top-dose activation, actives largely listed as activators; 260,000 compounds, 0.34% hits; AID 1631; further: potency means the concentration at half of the fitted maximal effect; on the % scale 0 is the no-effect control and ±100 the full control effect; nearly all actives have a fitted effect of over 55% in size
Target sequence (P14618 whole entry, looked up): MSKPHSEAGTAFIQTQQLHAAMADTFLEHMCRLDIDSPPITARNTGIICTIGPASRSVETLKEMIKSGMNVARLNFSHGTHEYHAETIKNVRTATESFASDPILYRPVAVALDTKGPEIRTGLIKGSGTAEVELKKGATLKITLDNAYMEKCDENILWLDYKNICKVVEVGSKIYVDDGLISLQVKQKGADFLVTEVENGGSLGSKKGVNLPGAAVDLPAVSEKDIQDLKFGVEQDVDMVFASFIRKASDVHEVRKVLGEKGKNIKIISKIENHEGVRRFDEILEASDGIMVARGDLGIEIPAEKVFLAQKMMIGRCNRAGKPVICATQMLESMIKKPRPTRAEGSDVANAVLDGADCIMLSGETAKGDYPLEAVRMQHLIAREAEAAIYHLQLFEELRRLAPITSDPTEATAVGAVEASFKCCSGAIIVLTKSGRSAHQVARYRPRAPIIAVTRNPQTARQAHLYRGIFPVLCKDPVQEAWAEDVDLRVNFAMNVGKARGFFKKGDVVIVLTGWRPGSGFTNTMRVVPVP
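Kinase-Glo luminescence reports ATP generated from ADP (0.1 mM) and PEP (0.5 mM) by purified hPK-M2 after 1 h at room temperature, pH 7.2 imidazole buffer; intermediate enzyme activity allows detecting inhibitors and activators.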
IL-2 act: activates IL-2 in a cell-based reporter assay | IL-2 activation reporter assay, cell-based qHTS; stimulated with anti-CD3/CD4/CD28 beads; in transgenic mouse T cells | 360,000 compounds, 0.065% hits | activation, % (series mostly up to about 46 µM); in the data active means activation above about 50%; inconclusive means mostly about 30% to 49%; further: 0% is about no effect
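Using fluorescent plate cytometry, EGFP and DsRed are detected in transgenic mouse T cells stimulated 18 h at 37 degrees C with antibody-coated beads after 60 min compound pretreatment.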
a7 integrin act: activates integrin-mediated alleviation for muscular dystrophy. alpha7betagal myoblasts, beta-gal FDG fluorescence, 48 h. Potency, µM (top dose mostly 38.3 µM), for the others: top-dose activation, usual class: activators. 350,000 compounds, 0.064% hits. AID 624291;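 further: potency means the concentration at half of the fitted maximal effect; 100% = response of the positive control SU9516; nearly all actives have a fitted effect of over 60% in size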
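alpha7betagal+/- myoblasts (passage 13, 250/well) treated 48 h at 37C with compounds at 1:260 dilution of DMSO stock. Lysed, then beta-galactosidase activity read as FDG fluorescence (ex 480/em 540) after 30 min, with pre-read for autofluorescence.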
TCR activator: T cell receptor activation | primary human leukocytes, anti-CD3, IL-2 HTRF, 48 h | Potency, µM (titrated, usually from 9.22 µM), inactives show top-dose activation of IL-2 secretion, usual class: activators | 330,000 tested, under 10 active; further: % of control where 0% means no effect
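Primary human leukocytes were stimulated with a-CD3 beads plus compounds for 48 hr without co-stimulation; secreted IL-2 was quantified by HTRF using a-IL-2-K (europium cryptate) and a-IL-2-d2, excited at 320nm with acceptor emission read at 665nm.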
Tb PFK inh: T. brucei PFK enzyme inhibition. O15648. T. brucei PFK, ADP-Glo luminescence. Potency, µM (top dose mostly 57.5 µM), inactives show top-dose activity, negative = inhibition, usual class: inhibitors. 330,000 compounds, 0.17% hits;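 further: potency means the concentration at half of the fitted maximal effect; 0% = uninhibited 1x PFK enzyme wells and -100% = no-enzyme wells; nearly all actives have a fitted effect of over 60% in size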
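In TEA buffer at pH 8.0 with 5 mM MgCl2, enzyme (1.25 nM) converted F6P (0.5 mM) and ATP (0.1 mM) for 45 min at room temperature. ADP product was read by luciferase luminescence.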
AT treatment: potential ataxia-telangiectasia treatments restoring KAP-1 phosphorylation; F2112 A-T fibroblasts, KAP-1 phosphorylation AlphaLISA; neocarzinostatin DNA damage 30 min before lysis; Potency, µM (highest dose often 57.5 µM), for inactives: at the top dose activation, actives largely listed as activators; 320,000 compounds, 0.19% hits; further: potency means the concentration at half of the fitted maximal effect; % of control where 0% means no effect; nearly all actives have a fitted effect of over 45% in size
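hTERT-immortalized A-T patient fibroblasts (F2112), 500 cells/well in OPTI-MEM, 1% FBS, got compounds for 60 min, then NCS for 30 min at 37C. Lysates were then assayed for phospho-KAP-1 by AlphaLISA (anti-pKAP1 donor, anti-KAP1 acceptor beads), 6 hr at 25C.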
The depositor's hits bear a star; ? = inconclusive; . = not tested or not shown; [ ] = another dose, or the depositor's remark. Hits are enriched below; roughly 0.69% of the tested compounds scored in any of these assays. Unless noted, the call rests on the fitted dose curve; in most records, active means well fitted curve in the direction sought with a large enough effect; inconclusive means small, poorly fitted or top-dose-only effect, or another doubt; inactive means no such curve, though single readings can be large; an effect the other way counts as inactive or inconclusive.

SMILES | PKM2 act | IL-2 act | a7 integrin act | TCR activator | Tb PFK inh | AT treatment
O=C1Nc2ccccc2C2(CCN(CCc3ccc(C(F)(F)F)cc3)CC2)O1 | -2% | . | . | . | . | .
COc1ccc(N2C(=O)/C(=C/c3ccc(N(C)C)o3)C(=O)NC2=S)cc1 | . | 5 | -2% | 6% | -2% | 0%
CC1=CC2/C=C(\C)CCC(O)C(O)/C=C/C(=O)C23C(=O)NC(CC(C)C)C3C1C (stereo unspecified) | 2% | -4 | -21% | 3% | -10% | 20%
Cc1c(N=Cc2c(O)n(C3CCCCC3)c(=O)[nH]c2=O)c(=O)n(-c2ccccc2)n1C | 0% | 62* | 14% | -1% | -1% | 2%
CC(C)n1c(O)c(C2c3cc(Cl)ccc3Oc3[nH]c(=O)n(C(C)C)c(=O)c32)c(=O)[nH]c1=O (stereo unspecified) | 14µM* | -2 | -79% | 1% | 24% | -6%
COc1ccc(C(=O)O)cc1OC | . | 0 | 6% | 1% | . | .
Cc1c(N=Cc2c(O)n(CCc3ccccc3)c(=O)[nH]c2=O)c(=O)n(-c2ccccc2)n1C | 2% | 0 | 15% | -7% | -7% | 14%
CC(Cc1ccccc1)NC(=O)/C=C/c1ccc(Cl)cc1 (stereo unspecified) | 2% | 87* | 15% | -3%[46.1 µM] | 0% | 1%
CCCCn1c(O)c(/C=C2\C=Nc3ccccc32)c(=O)[nH]c1=O | . | 0 | 1% | 1% | ? | -5%
COc1cc2c(cc1C=O)OCO2 | -6% | -1 | ? | 8%[46.1 µM] | 1% | .
COCCCNC(=O)c1c(NC(=O)c2ccccc2)n(Cc2ccccc2)c2nc3ccccc3nc12 | . | 68* | 16% | 4% | . | .
COc1ccc(N2C(=O)/C(=C/C=C/c3ccccc3[N+](=O)[O-])C(=O)NC2=S)cc1 | 20µM* | 0 | 8% | -5% | 26% | -2%
CC(=O)Nc1ccc(S(=O)(=O)N(C)CCOCc2ccccc2)cc1 | -23% | -1 | -48% | -3% | -3% | 4%
COc1cc([C@@H]2c3cc4c(cc3[C@@H](OC)[C@H]3COC(=O)[C@H]23)OCO4)cc(OC)c1O | 32µM* | 0 | -5% | 4% | 1% | 48%
COc1ccc(N2C(=O)/C(=C/c3cccs3)C(=O)NC2=S)cc1 | 14µM* | -5 | -37% | -3% | 3% | -14%
CC(=NCCc1c[nH]c2ccccc12)c1c(O)n(Cc2ccccc2)c(=O)[nH]c1=O | 8% | -7 | 0% | -3% | 0% | 32µM*
Oc1cc2c(cc1O)[C@H]1c3ccccc3CN[C@@H]1CC2 | ? | . | . | . | 2.4µM* | .
O=C1NC(=O)N(c2ccccc2)C(=O)/C1=C\c1ccc2c3c(cccc13)CC2 | 15% | . | . | -6%[46.1 µM] | 3% | 14%
Cn1c(=O)oc2cc(S(=O)(=O)N3CCc4ccccc43)ccc21 | ? | 1 | -9% | -5% | 7% | 1µM*
O=C(O)c1cc[c]([Hg][Cl])cc1 | . | -1 | . | 3% | 4.3µM* | 35%
Nc1ccc2c3c(cccc13)CC2 | -2% | 83* | -47% | -2% | -7% | -2%
C[C@@H]1CN([C@@H](C)CO)C(=O)c2c(c3ccccc3n2C)-c2ccccc2CO[C@H]1CN(C)C(=O)[C@H](C)c1ccccc1 | . | -4 | -55% | . | . | .
CCC(=NCCc1ccccc1)c1c(O)[nH]c(=O)[nH]c1=O | -1% | -5 | -28% | 6% | -5% | 3%
NS(=O)(=O)c1cc(C(=O)OCC(=O)Nc2ccc3[nH]c(=O)[nH]c3c2)ccc1Cl | . | 1 | -5% | -2% | ? | 6%
O=C1NC(=O)N(c2ccccc2)C(=O)/C1=C/c1ccc(Sc2ccccc2)o1 | 28µM* | 96* | -59% | 6% | 19% | 6%
SMILES | PKM2 act | IL-2 act | a7 integrin act | TCR activator | Tb PFK inh | AT treatment
O=c1[nH]c(O)c(/C=C2\C=Nc3ccc(OCc4ccccc4)cc32)c(=O)[nH]1 | 0% | 193* | -11% | -1% | -2% | -14%
C/C1=C\[C@@H](C)C/C=C/[C@H]2[C@@H]3O[C@]3(C)[C@@H](C)[C@H]3[C@H](Cc4c[nH]c5ccccc45)NC(=O)[C@]32C(=O)/C=C/C(=O)[C@@H]1O | ? | 0 | -51% | 6% | -5% | 40µM*
Cc1cc(/C=C2\C(=O)NC(=O)N(c3cccc(Br)c3)C2=O)c(C)n1C | -5% | 68* | 11% | 0%[46.1 µM] | 2% | 1%
O=C1NO[C@H]2[C@@H]1CN[C@@H]2C(=O)O | -3% | . | . | . | . | .
CCOC(=O)c1c(/N=C/C2C(=O)NC(=O)NC2=O)sc2c1CCC2 | 5% | 76* | 1% | 5% | -1% | -5%
CC(=NCCc1ccccc1)c1c(O)[nH]c(=O)[nH]c1=O | 28µM* | -4 | 1% | -4% | 1% | 75%
Cc1ccc(NC(=O)COC(=O)/C=C/c2ccco2)cc1S(=O)(=O)N(C)C | ? | 0 | -19% | -4%[46.1 µM] | -2% | -7%
COc1ccccc1/C=C1\C(=O)NC(=S)N(c2ccccc2)C1=O | . | -1 | 24% | -1% | -4% | -20%
COC(=O)[C@@]1(Cc2ccccc2)[C@H]2c3cc(C(=O)N(C)C)[nH]c3C[C@H]2CN1C(=O)c1ccccc1 | 7% | . | . | . | . | .
Cc1cc(O)c2c(c1)C(=O)C13C(=C2O)C(=O)[C@H]2[C@@H](O)[C@@H]1[C@H]1[C@H](O)[C@@H]3C(=O)C3=C(O)c4c(O)cc(C)cc4C(=O)C312 (stereo partly specified) | . | -1 | -49% | 6% | 8% | 8.9µM*
COC(=O)Cn1cc(/C=C2\C(=O)NC(=O)N(c3ccc(OC)cc3)C2=O)c2ccccc21 | . | 92* | 10% | -7% | -4% | -7%
Cc1cc(=O)oc2cc3c(cc12)CCCN3 | . | 0 | 12% | -2% | 6% | 20µM*
CC(=O)N1C[C@H](O)C[C@H]1C(=O)O | . | 0 | . | 0% | -1% | ?
Cc1cc(/C=C2/C(=O)NC(=O)N(c3ccc(Br)cc3)C2=O)c(C)n1C | 1% | 10 | -12% | -3% | 1% | -6%
CC1=C(C(=O)O)N2C(=O)C(NC(=O)c3nn(C)cc3[N+](=O)[O-])C2SC1 (stereo unspecified) | 0% | 0 | 1% | -8% | 1% | 1%
O=C1NO[C@@H]2CN[C@@H](C(=O)O)[C@H]12 | -2% | . | . | . | . | .
Cc1ccc(S(=O)(=O)NN)c(C)c1N1CCCC1=O | -15% | 2 | ? | -7% | 0% | 1%
CC(Cc1ccccc1)NC(N)=O (stereo unspecified) | 13% | 0 | 9% | 4% | 0% | 4%
